Results from PubChem BioAssay AID1069 (NMMLSC, 2008).
Calls of active or inactive are those of the source.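 Rule for the calls: active = high combined rank on largest and smallest cell-count-weighted shift across three tests, rank score above 45, floors 50 and 25 (some results past the limit were not filed as active); inactive = the rest.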

Test: LNCaP granularity increase inducers, single-point recheck – cell-based, side scatter shift, flow cytometry, confirmation (AID 1069);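 note: LNCaP human prostate cancer cells in low-serum medium with charcoal-stripped FBS; percent of cells with raised granularity gated so DMSO controls show 10%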
Settings: LNCaP differentiation, 4 d, stronger effect = higher value

SMILES | side scatter shift (at 100 µM) | side scatter shift (side scatter shift, at 10 µM) [%]
CCn1c(=O)cc(OCC(=O)N2CCN(Cc3ccc4c(c3)OCO4)CC2)c2ccccc21 | 0% (inactive) | 3.6
CCn1c(=O)cc(OCC(=O)N2CCC3(CC2)OCCO3)c2ccccc21 | 6.7% (inactive) | 1.7
O=C(COc1ccc2ccccc2c1)N1CCN(C2CCN(Cc3ccccc3)CC2)CC1 | 54.3% (inactive) | 5.8
CCOc1ccc(C2SCC(=O)Nc3c2c(=O)[nH]n3C2CCCCCC2)cc1 (stereo not given) | 22.2% (inactive) | 10.5
Cc1ccc(Cn2c(C)c3cnn(CC(=O)N4CCC5(CC4)OCCO5)c(=O)c3c2C)cc1 | 9.1% (inactive) | 3.35
Cc1nc2ccccc2c(=O)n1-c1ccc(F)cc1 | 8.9% (inactive) | 3.5
C[C@H]1CCC/C=C/C2C[C@H](O)CC2[C@H](O)/C=C/C(=O)O1 (stereo not given in full) | 8.7% (inactive) | 9.7
Cc1cc(OCC(=O)O)c2c3c(c(=O)oc2c1)CCCC3 | 5.1% (inactive) | 5.9
Clc1ccc(COC(Cn2ccnc2)c2ccc(Cl)cc2Cl)cc1 (stereo not given) | 18.2% (inactive) | 2.85
Cc1ccc2c(c1)[C@@H]1CN(C)CC[C@@H]1N2C(=O)Nc1cccc(C(F)(F)F)c1 | 23.1% (inactive) | 10.6
